# Experimental data: publication PMC7826789 (International Journal of Molecular Sciences, 2021)
# Legend:
# Settings in all cases: Compound Concentration (nM):1000
# KIT-autoinhibited = tested on: KIT-autoinhibited
# KIT = tested on: KIT
# LATS1 = tested on: LATS1
# LATS2 = tested on: LATS2
# LCK = tested on: LCK
# LIMK1 = tested on: LIMK1
# LIMK2 = tested on: LIMK2
# LKB1 = tested on: T1, LKB1
# T1 construct: gene STK11
# LOK = tested on: T2, LOK
# T2 construct: gene STK10
# LRRK2(G2019S) = tested on: LRRK2(G2019S)
# LRRK2 = tested on: LRRK2
# LTK = tested on: LTK
# LYN = tested on: LYN
# LZK = tested on: T3, LZK
# T3 construct: gene MAP3K13
# MAK = tested on: MAK
# MAP3K15 = tested on: MAP3K15
# MAP3K1 = tested on: MAP3K1
# MAP3K2 = tested on: MAP3K2
# MAP3K3 = tested on: MAP3K3
# MAP3K4 = tested on: MAP3K4
# 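Also: KINOMEscan scanMAX binding as percent activity remaining versus control; lower means stronger binding.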
SMILES,Percent Control (KIT-autoinhibited),Percent Control (KIT),Percent Control (LATS1),Percent Control (LATS2),Percent Control (LCK),Percent Control (LIMK1),Percent Control (LIMK2),Percent Control (LKB1),Percent Control (LOK),Percent Control (LRRK2(G2019S)),Percent Control (LRRK2),Percent Control (LTK),Percent Control (LYN),Percent Control (LZK),Percent Control (MAK),Percent Control (MAP3K15),Percent Control (MAP3K1),Percent Control (MAP3K2),Percent Control (MAP3K3),Percent Control (MAP3K4)
CC(C)COC(=O)c1ccc2c(c1)/C(=C/Nc1ccc(S(N)(=O)=O)cc1)C(=O)N2 [GW416981X],85%,100%,100%,91%,100%,100%,100%,100%,100%,36%,56%,100%,100%,100%,100%,100%,67%,66%,90%,100%
Cl.O=S1CCN(Cc2ccc(-c3ccc4ncnc(Nc5ccc(OCc6ccccc6)c(F)c5)c4c3)o2)CC1 [GW576924A],100%,100%,100%,100%,100%,100%,100%,100%,100%,100%,98%,100%,100%,100%,100%,94%,81%,100%,100%,100%
COc1cccc(-c2c[nH]c3c(N/N=C/c4ccncc4)ncnc23)c1 [GW814408X],38%,5%,100%,89%,7.5%,100%,84%,88%,100%,89%,100%,98%,50%,93%,100%,100%,92%,65%,57%,100%
NS(=O)(=O)c1ccc(N/N=C2\C(=O)Nc3ccc(C(=O)NCc4ccncc4)cc32)cc1 [GW300657X],99%,87%,100%,67%,100%,100%,90%,100%,100%,89%,69%,100%,81%,72%,100%,80%,67%,87%,72%,99%
COc1ccccc1-c1cc(/C=C2\C(=O)Nc3ncc(Br)cc32)cc(Br)c1O [GW442130X],100%,70%,100%,100%,100%,100%,100%,73%,100%,93%,100%,100%,100%,84%,100%,89%,99%,100%,100%,100%
COc1cc2ncnc(Nc3ccc4c(cnn4Cc4ccccc4)c3)c2cc1OC.Cl [GW282449A],100%,100%,100%,100%,23%,95%,100%,100%,13%,100%,100%,46%,46%,100%,100%,98%,84%,100%,100%,100%
C/C(Nc1ccc(S(N)(=O)=O)cc1)=C1/C(=O)Nc2ccccc21 [GW335962X],28%,99%,100%,83%,91%,100%,94%,86%,79%,47%,55%,78%,87%,97%,98%,93%,62%,53%,55%,100%
COc1cc(N2CCN(C(C)C)CC2)ccc1Nc1nc(Nc2ccc(F)cc2C(=O)NC[C@@H](O)CO)c2cc[nH]c2n1 [GSK1392956A],100%,100%,100%,95%,100%,92%,75%,81%,100%,5.4%,12%,66%,92%,100%,100%,93%,86%,100%,88%,94%
O=C(Nc1n[nH]c2nc(-c3ccc(O)cc3)c(Br)cc12)C1CC1 [SB-725317],86%,84%,100%,94%,83%,100%,100%,100%,95%,96%,89%,60%,100%,100%,39%,94%,60%,84%,97%,100%
NS(=O)(=O)c1ccc(N/N=C2\C(=O)Nc3ccc(Cl)cc32)cc1 [GW280670X],42%,90%,100%,98%,96%,100%,100%,100%,100%,70%,72%,100%,90%,100%,100%,100%,63%,100%,100%,100%
